Screening data from PubChem.
A selection: hits, their analogues and other compounds. The true share with any hit is near 4.6%.
D1 agonist = Allosteric Agonists of the Human D1 Dopamine Receptor: qHTS. HEK293 T-REx D1 cells, calcium flux, agonist mode. 360,000 tested, 1% active. activation, % at 2 µM. AID 504660, 2011; note: 0% is about no effect
Target sequence (P21728 whole entry, looked up): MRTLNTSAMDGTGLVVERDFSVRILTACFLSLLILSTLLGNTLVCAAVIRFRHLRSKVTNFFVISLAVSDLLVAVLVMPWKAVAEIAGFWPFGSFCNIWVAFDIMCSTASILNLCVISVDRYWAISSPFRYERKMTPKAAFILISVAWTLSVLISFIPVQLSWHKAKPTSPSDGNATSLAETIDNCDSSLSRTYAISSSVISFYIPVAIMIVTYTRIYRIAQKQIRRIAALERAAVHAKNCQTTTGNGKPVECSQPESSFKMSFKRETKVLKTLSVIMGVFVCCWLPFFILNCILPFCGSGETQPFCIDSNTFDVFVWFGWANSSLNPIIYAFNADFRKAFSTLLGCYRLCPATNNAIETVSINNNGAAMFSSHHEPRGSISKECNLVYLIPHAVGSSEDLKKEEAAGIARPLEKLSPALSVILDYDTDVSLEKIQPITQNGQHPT
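Agonism was scored from calcium flux recorded over 180 s (1 read/s) after pintool compound addition, following a 10-cycle baseline. Cells were inducible force-coupled HEK293 TREx D1, plated overnight at 30 C and loaded with no-wash calcium dye.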
TRHR PAM = qHTS for Small Molecule Agonists and Allosteric Enhancers of Human TRH Receptor: Primary Screen for Enhancers. Thyrotropin-releasing hormone receptor (Homo sapiens), P34981. TRHR cells, fluo-8 calcium fluorescence, EC20 TRH enhancement. enhancement, % at 2 µM. 360,000 tested, 0.66% active. AID 493056, 2011; in the data active = enhancement above about 30%; note: 0% is about no effect
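Enhancer read-out: after compound pinning and an initial kinetic agonist-mode read, an EC20 of TRH (10 nM final) was injected and fluo-8 calcium signal (Ex 480/Em 530) followed at 1 s/cycle for 100 cycles in TRHR-expressing cells.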
TRHR ag = qHTS for Small Molecule Agonists and Allosteric Enhancers of Human TRH Receptor: Primary Screen for Agonists; Thyrotropin-releasing hormone receptor (Homo sapiens), P34981; TRHR cells, calcium flux fluo-8, FDSS agonist mode; activation, % at 2 µM; 360,000 tested, 0.18% active; AID 493084, 2011; note: 0% is about no effect
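TRHR-expressing cells loaded with fluo-8 calcium dye; 23 nL library compound pin-transferred, kinetic FDSS fluorescence (Ex 480/Em 530) recorded about 180 s for agonist-induced calcium release, before a 10 nM TRH EC20 addition for potentiator mode.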
D1 PAM = Potentiators of Human D1 Dopamine Receptor: qHTS | D(1A) dopamine receptor (Homo sapiens), P21728 | HEK293 TREx D1 cells, calcium flux, dopamine EC20 potentiation | potentiation, % at 10 µM | 360,000 tested, 0.036% active; in the data active = potentiation above about 30%; note: 0% is about no effect
D1 antag = Antagonist of Human D 1 Dopamine Receptor: qHTS. 360,000 tested, 3.2% active. activity change, negative = inhibition, % at 10 µM. HEK293 TREx D1 cells, calcium flux, dopamine EC80; hits give low values. D(1A) dopamine receptor (Homo sapiens), P21728. AID 504652, 2011; in the data active = activity change below about -30%; note: % is set by controls: 0 for no effect and ±100 for the full control effect
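Kinetic fluorescence of a calcium dye serves as the read-out. D1-expressing Hek293 Trex cells, induced overnight at 30 C, are exposed to compound for 180 s before an EC80 dopamine addition, then read 180 s further.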
An asterisk follows results filed as active; . = no result given. Cut-off read from the data, not from the text of the source, unless noted: active = activation above about 30%; inactive = the rest.

SMILES	D1 agonist	TRHR PAM	TRHR ag	D1 PAM	D1 antag
CCOc1ccc(NC(=O)c2ccc3c(c2)C(=O)N(Cc2ccncc2)C3=O)cc1	9	0	1	2	-22
NC(=O)CNC(=O)C1CCCc2c1[nH]c1ccc(Cl)cc21 (stereo unspecified)	2	-1	1	4	-4
Cc1ccccc1CN1c2ccccc2-c2nc(SCC(=O)NCc3ccccc3)ncc2S1(=O)=O	6	17	0	6	7
COc1ccccc1CN1C2CCCC1CC(NC(=O)/C=C/c1ccccc1)C2 (stereo unspecified)	0	32*	0	3	-12
COc1ccccc1NS(=O)(=O)c1cccc(C(=O)N/N=C/c2c(CO)cnc(C)c2O)c1	13	-3	16	-7	-30*
Cc1ccccc1-c1nc(C#N)c(N2CCCCC2)o1	1	4	-2	2	7
O=C(COC(=O)Cc1ccc(Cl)cc1)NCCc1ccccc1	8	-1	0	.	-6
COc1ccc(CNCc2cccc(Oc3ccccc3)c2)cc1	88*	3	0	-3	12
COc1cc(-c2noc(-c3ccc(N(C)C)c([N+](=O)[O-])c3)n2)cc(OC)c1OC	12	-7	1	-4	-24
CCN(CC)CCNC(=O)c1ccc(NC(=O)c2cn(-c3ccccc3)nc2-c2cccs2)cc1	14	2	-1	-11	-81*
O=C1CCCC2=C1C(c1ccc(O)cc1)c1c(ccc3ccccc13)N2 (stereo unspecified)	1	2	2	-13	-53*
Cc1ccc(CCNC(=O)CCn2nc(-c3ccc(Cl)cc3)ccc2=O)cc1	-1	3	-1	0	-17
CCc1ccc(S(=O)(=O)c2c[nH]c3cc(OC)c(OC)cc3c2=O)cc1	-1	5	0	-4	-43*
C[C@H](NC(=O)N1CCn2c1nc1ccccc12)C(=O)NCc1ccccc1	2	0	1	4	-1
Cc1ccc(S(=O)(=O)N2CCC(C(=O)Nc3ccc(C)c(Cl)c3)CC2)cc1	14	6	-1	-5	-39*
COc1ccc(Cl)cc1NC(=O)C(=O)NCc1ccncc1	2	28	-2	-13	-38*
CCOC(=O)c1c(-c2ccc(OC)cc2)csc1/N=C/C1=C(O)CCCC1=O	37*	27	10	-8	-11
Cc1ccc(S(=O)(=O)N(C)CCCC(=O)Nc2ccncc2)cc1	22	2	1	.	-35*
Cc1c(C(=O)Nc2ccc(F)cc2F)oc2c1-c1nn(Cc3c(F)cccc3Cl)cc1CC2	1	0	0	7	-8
CN(C)c1ccc(/C=C/c2ccncc2)cc1	14	1	19	-3	4
O=C(Cc1ccccc1[N+](=O)[O-])OCC(=O)c1c[nH]c2ccccc12	2	1	0	-5	-38*
CCCCN(C)CCCNC(=O)Cn1ncc2c3ccccc3n(Cc3cc(C)ccc3C)c2c1=O	96*	4	-2	-1	0
COc1cc([N+](=O)[O-])c2ncccc2c1	-1	0	-1	4	-11
CCOc1cc(C)c(Cl)cc1S(=O)(=O)N1CCCC1	1	-3	-1	-4	-10
CCOC(=O)c1c(NC(=O)/C=C/c2ccc(OCC)cc2)sc(C(C)=O)c1C	5	-1	1	0	-8
CCOc1cccc(C2CC(=O)Nc3cc4c(cc32)OCCO4)c1 (stereo unspecified)	45*	-1	5	0	-32*
CCn1cc(S(=O)(=O)c2ccccc2)c(=O)c2cc(F)c(N3CCCCCC3)cc21	2	4	1	3	12
C#CCn1c(-c2cccs2)nc2ccccc21	2	32*	1	-5	23
